Laboratory results reported in PubChem BioAssay.
For part of these data: Potency and affinity values are given separately. Calls of active or inactive are those of the source.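 The calls were made as follows, unless noted: active = fitted half-maximal concentration within the tested dose range, moderate curve steepness, a statistically real signal drop, and little compound fluorescence or tag-binding interference; inactive = the rest.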

Legend:
[1] = target: Cell division control protein 42 homolog (Homo sapiens) (UniProt P60953); experiment: inhibition of fluorescent GTP binding to constitutively active Cdc42 – biochemical, multiplex bead flow cytometry, Bodipy-FL-GTP, dose response (AID 1333)
Cell division control protein 42 homolog (Homo sapiens), sequence (P60953 whole entry, looked up): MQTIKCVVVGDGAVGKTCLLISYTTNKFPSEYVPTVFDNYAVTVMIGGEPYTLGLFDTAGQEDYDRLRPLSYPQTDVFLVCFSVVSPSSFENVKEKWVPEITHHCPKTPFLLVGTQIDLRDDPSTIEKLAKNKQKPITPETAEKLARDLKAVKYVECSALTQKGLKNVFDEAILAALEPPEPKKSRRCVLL

[2] = target: Cell division control protein 42 homolog (Homo sapiens) (UniProt P60953); experiment: inhibition of fluorescent GTP binding to wildtype Cdc42 – biochemical, multiplex bead flow cytometry, Bodipy-FL-GTP, dose response (AID 1334;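 active = fitted half-maximal concentration within the tested range, moderate curve steepness, significant signal drop, and little compound fluorescence or bead-linkage interference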); settings: bead-based flow cytometry, Bodipy-FL-GTP binding to GST-Cdc42; at 100 µM (top of the series) unless noted
[3] = target: GTPase HRas (Homo sapiens) (UniProt P01112); experiment: Ras wt fluorescent GTP loading blockade – biochemical, wildtype, multiplex bead flow cytometry, dose response (AID 1335;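 active = fitted half-maximal concentration within 10 nM to 100 µM, steepness 0.5 to 2, significant signal drop, low assay interference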); settings: bead-based flow cytometry, Bodipy-GTP binding to GST-Ras; at 100 µM (top of the series) unless noted
GTPase HRas (Homo sapiens), sequence (P01112 whole entry, looked up): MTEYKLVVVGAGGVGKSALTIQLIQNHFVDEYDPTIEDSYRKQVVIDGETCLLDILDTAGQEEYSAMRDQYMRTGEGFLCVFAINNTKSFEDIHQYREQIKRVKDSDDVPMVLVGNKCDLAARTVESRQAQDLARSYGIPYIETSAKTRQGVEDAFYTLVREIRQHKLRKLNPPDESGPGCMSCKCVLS

[4] = test system: Ras-related protein Rab-7a (dog), GTP binding; experiment: blockers of fluorescent GTP binding to Rab7 – biochemical, wildtype, multiplex bead flow cytometry, dose response (AID 1336; call rule not given here)
[5] = target: Ras-related C3 botulinum toxin substrate 1 (Homo sapiens) (UniProt P63000); experiment: inhibition of wildtype Rac1 nucleotide loading – biochemical, multiplex bead flow cytometry, dose response (AID 1340;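 active = dose curve with midpoint inside tested range, moderate steepness, plateau gap beyond fit error, low compound glow and bead-link interference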); settings: GST-Rac1 beads, Bodipy-FL-GTP binding; at 100 µM (top of the series) unless noted
[6] = target: GTPase HRas (Homo sapiens) (UniProt P01112); experiment: blockade of GTP loading onto mutant Ras – biochemical, activated mutant, multiplex bead flow cytometry, dose response (AID 1341;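 active = dose-response curve with midpoint inside the tested range, moderate steepness, significant amplitude and little compound fluorescence or bead-attachment interference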;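 also: GST-tagged constitutively activated Ras mutant immobilized on beads and multiplexed with other GTPases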)

| Structure (SMILES) | outcome [1] | fluorescence, percent of control (lower = inhibition) [2] [%] | GTP binding, percent of control [3] [%] | outcome [4] | GTP binding signal, raw median fluorescence (lower = inhibition) (MCF (arbitrary fluorescence units)) [5] | outcome [6] |
| --- | --- | --- | --- | --- | --- | --- |
| O=C(O)/C=C/C(=O)Nc1cccnc1 | inactive | 50.8 | 64.4 | inactive | 200 | inactive |
| O=C(CSc1ccc2nnc(-c3ccncc3)n2n1)Nc1nccs1 | inactive | 30.7 | 69.4 | inactive | 174 | inactive |
| CN(/N=C/c1ccc(Br)o1)C1=NS(=O)(=O)c2ccccc21 | inactive | 32.2 | 69.7 | inactive | 185 | inactive |
| CCCn1cc(CN2CCCC(CNC(=O)c3ccc(F)cc3)C2)c(C)n1 (stereo not given) | inactive | 37.6 | 85.7 | inactive | 247 | inactive |
| Cc1ccc(Nc2c(F)c(F)c(F)c(F)c2C(=O)O)cc1 | inactive | 84.8 | 106 | inactive | 74 | inactive |
| C=CCc1ccccc1OCC(O)CN1CCN(C(=O)OCC)CC1 (stereo not given) | inactive | 48.3 | 60.5 | inactive | 194 | inactive |
| O=C(O)c1cccnc1SCc1ccc([N+](=O)[O-])cc1 | inactive | 71.2 | 92 | inactive | 45.6 | inactive |
| Nc1nonc1-c1nc2ccccc2n1CC(=O)N/N=C/c1ccc(-c2ccccc2C(=O)O)o1 | inactive | 30.6 | 68.4 | inactive | 133 | inactive |
| CCOc1cc(/C=C(/C#N)c2nc3ccccc3[nH]2)ccc1OCc1ccc(C(=O)O)o1 | inactive | 56.8 | 84.9 | inactive | 103 | inactive |
| Cc1c(C(=O)N2CCc3ccccc3C2)oc2ccc(S(=O)(=O)N3CCCCCC3)cc12 | inactive | 56.2 | 76 | inactive | 274 | inactive |
| O=C(CSc1ncccc1C(=O)O)c1ccc2ccccc2c1 | inactive | 48.7 | 66.6 | inactive | 0 | inactive |
| COc1cc(C)c2c(c1C=O)Oc1c(c(C)c(O)c3c1C(O)OC3=O)OC2=O (stereo not given) | inactive | 54.3 | 102 | inactive | 135 | inactive |
| O=C(O)c1ccc(N2C(=O)/C(=C/c3ccc(-c4ccc([N+](=O)[O-])cc4)o3)C=C2c2ccccc2)cc1 | inactive | 33.9 | 77.4 | inactive | 179 | inactive |
| COCCNc1nc(=S)[nH]c2cc(OC)c(OC)cc12 | inactive | 35.9 | 43.7 | inactive | 103 | inactive |
| Cc1cc2ccccn2c1C(=O)c1cccc([N+](=O)[O-])c1 | inactive | 34 | 81.2 | inactive | 250 | inactive |
| O=C(O)C1(NCc2ccccc2Cl)CCCCC1 | inactive | 66 | 91.3 | inactive | 34.5 | inactive |
| CC1=CC(=O)C=C(C)C1=NOS(=O)(=O)c1ccccc1 | inactive | 29.6 | 81.2 | inactive | 223 | inactive |
| O=C(O)C1CCCN1C(=O)OCc1ccccc1 (stereo not given) | inactive | 108 | 188 | inactive | 235 | inactive |
| Cc1cc(/C=c2\sc3nc4ccccc4n3c2=O)c(C)n1-c1ccc(C(=O)O)cc1 | inactive | 18.4 | 70.1 | inactive | 204 | inactive |
| CCCCCn1nc(C(=O)OCC(=O)c2c(N)n(C)c(=O)n(C)c2=O)c2ccccc2c1=O | inactive | 34 | 79.6 | inactive | 232 | inactive |

| Structure (SMILES) | outcome [1] | fluorescence, percent of control (lower = inhibition) [2] [%] | GTP binding, percent of control [3] [%] | outcome [4] | GTP binding signal, raw median fluorescence (lower = inhibition) (MCF (arbitrary fluorescence units)) [5] | outcome [6] |
| --- | --- | --- | --- | --- | --- | --- |
| Cc1ccc(NC(=S)Nc2ccc3nc(-c4ccccn4)c(-c4ccccn4)nc3c2)cc1C | inactive | 53.7 | 69 | inactive | 0 | inactive |
| COc1cc2[nH]c(=S)nc(NCCCOC(C)C)c2cc1OC | inactive | 38.7 | 50.6 | inactive | 116 | inactive |
| COc1cccc(-n2nc3c(=S)[nH]nc(C)c3c2C)c1 | inactive | 50.1 | 63.5 | inactive | 199 | inactive |
| CCc1nnc2c(N(C)C)nc3ccccc3n12 | inactive | 34.8 | 76.3 | inactive | 168 | inactive |
| Cc1ccc(C)c(CSc2ncccc2C(=O)O)c1 | inactive | 64.5 | 73.7 | inactive | 222 | inactive |
| O=C(O)c1cc([N+](=O)[O-])ccc1NCc1ccccc1 | inactive | 121 | 149 | inactive | 105 | inactive |
| Cc1cc(C)n2nc(C(=O)Nc3ccc(S(=O)(=O)N4CCCC4)cc3)nc2n1 | inactive | 37 | 82.5 | inactive | 257 | inactive |
| Cc1cccc(/C=N/N(CCO)C2=NS(=O)(=O)c3ccccc32)c1 | inactive | 28.3 | 67.6 | inactive | 139 | inactive |
| COc1cc(N2CCCC2)c(OC)cc1/C=c1/sc2nc3ccccc3n2c1=O | inactive | 76 | 82 | inactive | 195 | inactive |
| CC(=O)Nc1ccc(N2C(=O)c3ccc(C(=O)Nc4nnc(SCc5ccc(F)cc5)s4)cc3C2=O)cc1 | inactive | 43.1 | 92.1 | inactive | 253 | inactive |
| COc1ccc2c(C)nc(N/C(N)=N/S(=O)(=O)c3ccc(C)cc3)nc2c1 | inactive | 38.9 | 87.9 | inactive | 272 | inactive |
| CCc1nnc(NC(=O)CCC(=O)N2CCN(c3ccccn3)CC2)s1 | inactive | 94 | 163 | inactive | 190 | inactive |
| Nc1nonc1C(=O)NCCN=Cc1cc(Cc2ccccc2)cc(Br)c1O | inactive | 55.5 | 59 | inactive | 192 | inactive |
| COC(=O)c1cn(CCOc2ccc(C)cc2)c2ccccc12 | inactive | 37 | 84.4 | inactive | 175 | inactive |
| COc1cc(-c2cc(=O)c3c(O)cc(O)cc3o2)ccc1O | inactive | 36 | 84.7 | inactive | 189 | inactive |
| Cc1ccc(CSc2ncccc2C(=O)O)cc1 | inactive | 67.9 | 199 | inactive | 284 | inactive |
| O=C(O)c1ccc(COc2cccc3ccccc23)o1 | inactive | 58.3 | 89.1 | inactive | 31.9 | inactive |
| O=C(COC(=O)C12CC3CC(CC(C3)C1)C2)Nc1nc2c(F)c(F)c(F)cc2s1 | inactive | 44.1 | 68.1 | inactive | 0 | inactive |
| COc1cc2[nH]c(=S)nc(NCCc3ccc(C)cc3)c2cc1OC | inactive | 26.6 | 59.9 | inactive | 125 | inactive |
| COc1cccc(CNCc2sc(C(=O)O)cc2C)c1 | inactive | 62.1 | 87.2 | inactive | 33.8 | inactive |

| Structure (SMILES) | outcome [1] | fluorescence, percent of control (lower = inhibition) [2] [%] | GTP binding, percent of control [3] [%] | outcome [4] | GTP binding signal, raw median fluorescence (lower = inhibition) (MCF (arbitrary fluorescence units)) [5] | outcome [6] |
| --- | --- | --- | --- | --- | --- | --- |
| COc1cccc(CNCc2sc(C(=O)O)cc2C)c1OC | inactive | 61.7 | 80.7 | inactive | 35 | inactive |
| CN(C)S(=O)(=O)c1ccc(C(=O)NNc2nc(-c3ccccc3)c3cc(Br)ccc3n2)cc1 | inactive | 31.2 | 71.7 | inactive | 166 | inactive |
| CCCOC(=O)c1c(NC(=O)CCC(=O)O)sc2c1CCCCC2 | inactive | 32.9 | 79 | inactive | 282 | inactive |
| Cc1ccc(-n2nc3c(=S)[nH]nc(C)c3c2C)cc1 | inactive | 54.7 | 66.3 | inactive | 201 | inactive |
| CCOc1cccc(-c2nn3c(-c4ccco4)nnc3s2)c1 | inactive | 32.7 | 71.3 | inactive | 164 | inactive |
| O=C(O)C1=C[C@H](c2ccc(Br)cc2)C[C@H](OCc2ccc(CO)cc2)O1 | inactive | 30.3 | 82.5 | inactive | 230 | inactive |
| O=C(O)CC/C(=C\c1ccccc1[N+](=O)[O-])c1nc2ccccc2s1 | inactive | 30.2 | 81.6 | inactive | 248 | inactive |
| Nc1nc2c(c(=O)[nH]1)C(c1cccc3ccccc13)C1=C(N2)c2ccccc2C1=O (stereo not given) | inactive | 31 | 75.5 | inactive | 204 | inactive |
| Cc1cc(C)n2nc(SCCOc3ccc(F)cc3)nc2n1 | inactive | 42.7 | 78.4 | inactive | 166 | inactive |
| Cc1cc(C(=O)NC(=S)Nc2cccc(C(=O)O)c2C)ccc1[N+](=O)[O-] | inactive | 37.3 | 85.8 | inactive | 272 | inactive |
| CCCN(N=Nc1cccc([N+](=O)[O-])c1)c1cccc([N+](=O)[O-])c1 | inactive | 84.9 | 156 | inactive | 170 | inactive |
| COc1ccc(CC(=O)Nc2ccc(C(=O)Nc3nccs3)cc2)cc1OC | inactive | 36.7 | 75.2 | inactive | 163 | inactive |
| COc1ccc(-c2cc(C(F)(F)F)c3c(n2)sc2c(O)cc(=O)[nH]c23)c(OC)c1 | inactive | 38.1 | 76.3 | inactive | 162 | inactive |
| COc1ccc(CNc2nc3c(c(=O)n(Cc4ccc(Br)cc4)c(=O)n3C)n2C)cc1 | inactive | 32 | 83.8 | inactive | 222 | inactive |
| Cc1nnc(SCCN2CCOCC2)c2nn(-c3ccccc3F)c(C)c12 | inactive | 48.5 | 61.1 | inactive | 196 | inactive |
| Cn1c(SCC(=O)Nc2cccc(Br)c2)nnc1-c1cc2ccccc2o1 | inactive | 101 | 189 | inactive | 180 | inactive |
| Cn1c(N/N=C/c2ccccc2)nc2sc3c(c2c1=O)CCC3 | inactive | 71.9 | 117 | inactive | 123 | inactive |
| O=C(CSc1n[nH]c(=O)[nH]c1=O)N/N=C/c1ccccc1 | inactive | 49.5 | 61.4 | inactive | 197 | inactive |
| Cc1cc(C)n2nc(SCCOc3ccccc3F)nc2n1 | inactive | 34.1 | 72.5 | inactive | 144 | inactive |
| COc1cc(NS(=O)(=O)c2ccc(NC(=O)/C=C/c3cccc([N+](=O)[O-])c3)cc2)ncn1 | inactive | 29.8 | 77.7 | inactive | 191 | inactive |
